Screening results from PubChem.
ERK EGF inh – qHTS Assay for Inhibitors of the ERK Signaling Pathway using a Homogeneous Screening Assay; Stimulation with EGF; HEK293-V1b, EGF-stimulated phospho-ERK AlphaScreen; Potency, µM (doses to about 11.5 µM), for the others: at the highest dose activity change, negative = inhibition, most hits filed as inhibitors; 130,000 compounds, 0.41% hits; active means well fitted inhibition curve with a large enough effect;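 further: plate controls were stimulated vehicle wells for no effect and unstimulated vehicle basal for full effect; nearly all actives have a fitted effect of over 55% in size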
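After overnight plating in 1% FBS, HEK293-V1b cells received test compound for half an hour, then a 5 min pulse of EGF (25 nM); ERK phosphorylation in lysates was read by bead-based AlphaScreen.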
Active calls of the source: *; ! = not confirmed by another sample; [ ] = dose if it differs, or a comment. The entries come from a sample that favours hits as a whole. Potency means the concentration at half of the fitted maximal effect.

SMILES | ERK EGF inh
CC(C)(C)c1ccc(S(=O)(=O)N2CCN(c3ncccn3)CC2)cc1 | 10%
C[C@H](NC(=O)c1nc[nH]c1C(=O)N[C@@H](Cc1ccccc1)C(=O)OCc1ccccc1)c1ccccc1 | -8%[57.5 µM]
Cc1cc(C)c(NC(=O)COC(=O)c2cccc3c2C(=O)c2ccccc2C3=O)c(C)c1 | -12%
COC(=O)[C@@]1(Cc2ccc(OC)cc2)[C@@H]2[C@@H](CC(=O)[C@H]2CC(=O)C(=O)N(C)C)CN1C(=O)c1ccccc1 | -2%
O=C1CCC(C(=O)NCc2ccc3c(c2)OCO3)N1 (configuration not stated) | -1%
OC(CN1CCNCC1)Cn1c2ccc(Br)cc2c2cc(Br)ccc21 (configuration not stated) | 28µM*
CC(=O)c1cccc2c(O)c(C3=Nc4ccccc4C3=O)[nH]c12 | 25µM*
O=C(Cc1ccc(Cl)cc1)c1c(O)cc(O)cc1O | -8%
CCN(CC)P(=O)(Nc1ccccc1Br)c1ccc(N(C)C)cc1NC(=O)c1ccco1 (configuration not stated) | 0%
COc1ccc(N=c2oc3cc(O)ccc3cc2C(=O)Nc2ccccn2)cc1OC | 28µM*
O=C(O)c1ccccc1C(=O)Nc1ccc(Br)c(C(F)(F)F)c1 | 2%[57.5 µM]
COc1ccc(-c2csc(NC(=O)c3ccoc3C)n2)cc1 | 16µM*
O=C(N[C@@H](Cc1ccccc1)C(=O)OCc1ccccc1)c1nc[nH]c1C(=O)NC(c1ccccc1)c1ccccc1 | 40µM*
CCCCC[C@H](O)/C=C/[C@@H]1[C@@H](C/C=C\CCCC(=O)O)[C@@H](O)C[C@@H]1O | 8%
CCN(CC)CCCC(C)Nc1c2ccc(Cl)cc2nc2ccc(OC)cc12 (configuration not stated) | 3%
CS(=O)(=O)Nc1cccc(-c2nc(Nc3ccccc3)c3ccccc3n2)c1 | 26%
Fc1ccc(CSc2ncnc3c2oc2ccccc23)cc1 | 7%
COc1ccc(CNc2ncnc3cc(Cl)ccc23)cc1 | -12%
O=C(NNc1ccccc1C(F)(F)F)c1sccc1Br | -10%[57.5 µM]
O=C1CCCC=C1[C@@H](O)CCOC(c1ccccc1)(c1ccccc1)c1ccccc1 | -1%
O=C1/C(=C/c2ccsc2)N2CCC1CC2 | 26%[57.5 µM]
COc1ccc(C2c3ccc4ccccc4c3Oc3ncn(CCCO)c(=N)c32)cc1OC (configuration not stated) | -10%[57.5 µM]
Cc1cccc(-c2cc3nc(C)c(C)c(NCCCn4ccnc4)n3n2)c1 | 32µM*
CC(C)OCCCNC(=S)NNC(=O)C(c1ccccc1)c1ccccc1 | -20%
COCC(=O)N1CCC2(CCCN(c3ccccn3)C2)CC1 | 4%
SMILES | ERK EGF inh
CN(C)c1ccc(/C=C/C(=O)c2cc(Cl)ccc2O)cc1 | 14µM*
Cc1ccc(S(=O)(=O)N2CCCCC2)cc1C(=O)Nc1ccc(S(=O)(=O)Nc2ncccn2)cc1 | -12%[57.5 µM]
CCC(C)Sc1nc2c(c(=O)[nH]1)C(c1cccs1)C1=C(CCCC1=O)N2 (configuration not stated) | 9%
CCCOc1ccc(C(=O)NCC(C)(C)N2CCOCC2)cc1 | 1%
c1cc2c(cc1C1CCCCC1)c1c3n2CCN[C@H]3CCC1 | 8%
O=C(/C=C/c1ccco1)Nc1nc(-c2ccccc2)cs1 | 25µM*
Cc1cccc(CNc2cc(-c3cccc(NS(C)(=O)=O)c3)ncn2)c1 | 17%
COc1ccc(-c2nc3cnc(N4CCNCC4)nc3n(-c3ccccc3)c2=O)cc1 | 0%
COC(=O)c1ccc(C(NC(=O)OCc2ccccc2)/C(F)=C/[C@@H](C)C(=O)NCCN2CCOCC2)cc1 (some centres not stated) | -4%
COc1cc(C(=O)OC2CSCC2NC(=O)c2ccccc2)cc(OC)c1OC (configuration not stated) | -6%
Oc1ccc2ccccc2c1N=Nc1ccc(F)cc1 | 13µM*
COC(=O)N1C(C)=Cc2ccccc2C1C/C(C)=C/C(C)=O (configuration not stated) | -7%
Cc1cccc(Nc2nc3ccccc3n3nnnc23)c1 | -4%
Nc1ncnc(Nc2cccc(F)c2)n1 | -5%[57.5 µM]
CC(=O)Nc1ccc(-c2csc(Nc3ccc(Cl)cn3)n2)cc1 | 1%
COc1ccc(-c2csc3ncnc(Nc4ccc(O)cc4)c23)cc1 | 28µM*
CCN(CC)Cc1ccc(NC(=O)c2sc3cc(Cl)ccc3c2Cl)cc1 | 28µM*
O=[N+]([O-])c1cccc(Nc2nc(Cl)nc(Cl)n2)c1 | -10%
NNC(=O)c1nc(Cl)c(Cl)c(N)c1Cl | -13%[57.5 µM]
Oc1ccc(/C=N/n2cnn(Cc3ccccc3Cl)c2=S)c(O)c1 | -8%
COc1cccc(/C=N/Nc2cc(Cl)nc(C)n2)c1O | -6%
C(#Cc1ccccc1)C[N+]1(CC#Cc2cccc3ccccc23)CCOCC1 | -10%
CC(C)(C)c1cc[n+](C2=C([O-])c3ccccc3C(=O)/C2=N\S(=O)(=O)c2cccs2)cc1 | 2%[57.5 µM]
CC(=O)NCCNc1ncnc2ccc(-c3ccc(C(=O)N(C)C)cc3)cc12 | 16%
CC(C)OCCCNC1=C(Cl)C(=O)c2ccccc2C1=O | 28µM*
SMILES | ERK EGF inh
CCC(C)C(=O)O[C@H]1C[C@@H](C)C=C2C=C[C@H](C)[C@H](CC[C@@H]3C[C@@H](O)CC(=O)O3)C21 (some centres not stated) | 8%
O=C1c2c(O)ccc(O)c2C(=O)c2c(NCCNCCO)ccc(NCCNCCO)c21 | 20µM*!
N=c1c2c(ncn1CCCO)Oc1c(ccc3ccccc13)C2c1ccccc1 (configuration not stated) | -11%[57.5 µM]
COC(=O)[C@@H]1C[C@@H]2CC[C@@H](O)C[C@@H]2N1Cc1ccc(N2CCOCC2)cc1 | -6%
COc1ccc2c(c1)oc(=O)c1cc(OC)ccc12 | -5%[57.5 µM]
COc1ccc(CCNc2ncnc3sccc23)cc1OC | -2%
CCC(C)(C)C(=O)O[C@@H]1C[C@H](C)C=C2C=C[C@H](C)[C@@H](CC[C@H]3C[C@@H](O)CC(=O)O3)[C@H]21 | 0%[25.7 µM]
OC(COc1ccc(CNCCc2ccccc2F)cc1)CN1CCCCC1 (configuration not stated) | -6%[57.5 µM]
Cc1[nH]n(-c2ccccc2)c(=O)c1N=Nc1ccc2c(c1)OCCO2 | 13µM*
CC1=C(C(=O)OCc2ccccc2)C(C2CCCCC2)NC(=O)N1CCCCCC(=O)O (configuration not stated) | -1%
CN(C)CCOC(=O)c1ccc2c(c1)S(=O)(=O)c1ccccc1C2=O | 1%[57.5 µM]
Cc1cc(C(=O)CSc2nncs2)c(C)n1Cc1ccco1 | 14%
CN(C)CCNC(=O)c1cc2sc3ccccc3c2s1 | -7%
COc1ccccc1-c1cn[nH]c1-c1ccc(OCc2ccccc2)cc1O | -10%[57.5 µM]
COc1ccc(C=C2C(=O)c3ccccc3C2=O)cc1O | -2%
CCC(=O)OC1(C)C(=O)C=C2C=C(CCCNC(=O)OC(C)(C)C)OC=C2C1=O (configuration not stated) | -16%
C[C@](N)(C(=O)O)c1ccc(-c2nn[nH]n2)cc1 | -10%
COC(=O)N[C@@H](/C=C/c1ccccc1)[C@@H](C)[N+](=O)[O-] | -15%
CC(C)(C)c1ccc(OCCOc2ccc(C(C)(C)C)cc2NC=O)c(NC=O)c1 | 32µM*
C#Cc1cccc(NC(=O)CSc2nnc(-c3ccc(C(F)(F)F)cn3)o2)c1 | 1%[57.5 µM]
Cc1cc(NC(=O)c2ccccc2F)on1 | -3%
CCN(CC)C(=O)CN1C(=O)c2cccc3cccc(c23)C1=O | -5%
